TIM10 inh: TIM10 yeast growth inhibition; S. cerevisiae TIM10 strain growth, BacTiter-Glo luminescence, 24 h; AID 463195; hit rate 1.4% among 330,000; inhibition, % at 10 µM;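 active means inhibition of 40% or more at the single tested concentration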;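 further: wild-type TIM10 isogenic control strain grown at permissive 25 °C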
CR mimetic SO: yeast age-related superoxide inhibition as caloric restriction mimetic; S. cerevisiae aged cells, superoxide DHE fluorescence; active compounds read low; superoxide response (% of plate mean), % at 10 µM; hit rate 0.18% among 330,000; AID 2690;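 active means superoxide response under a set limit, about three screen SD below normal, cut at about 65% in these data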;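 further: yeast aged for seven days with compound at 30 °C before DHE staining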
NALP3 yeast inh: inhibitors of NALP3 inflammasome in yeast. hit rate 0.39% among 330,000. inhibition, % at 10 µM. Yeast reconstituted NLRP3/ASC/caspase-1, beta-gal luminescence, 24 h. AID 2825;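 active means inhibition of 50% or more; inactive means inhibition below 50%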
tim10-1 inh: inhibits growth of tim10-1 mutant yeast; hit rate 2.2% among 330,000; AID 463190; S. cerevisiae tim10-1 ts strain growth, BacTiter-Glo, 24 h; inhibition, % at 20 µM;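 active means inhibition of at least 40%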;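 further: mutant grown at 25 °C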
tim23-1 inh: inhibits growth of tim23-1 mutant yeast; hit rate 1.3% among 330,000; inhibition, % at 20 µM; AID 463212; S. cerevisiae tim23-1 growth, BacTiter-Glo luminescence, 24 h;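 active means growth inhibition of the mutant yeast at or above 50%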;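 further: temperature-sensitive mutant grown at 25 °C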
tim10-1 confirm: tim10-1 yeast growth inhibition, confirmed; shares compounds with tim10-1 inh; inhibition, % at 20 µM; hit rate 56% among 7,400; S. cerevisiae tim10-1 ts strain growth, BacTiter-Glo, 24 h;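 active means inhibition of yeast growth at or above a set limit in either of two repeat tests at 20 µM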;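 further: tim10-1 mutant grown at permissive 25 °C to find synthetic lethal compounds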
TIM10 conf: TIM10 yeast growth inhibition, confirmed. hit rate 63% among 4,600. shares compounds with TIM10 inh. inhibition, % at 10 µM. S. cerevisiae tim10 strain growth, BacTiter-Glo luminescence, 24 h;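 active means inhibition of yeast growth at or above a set limit in either of two replicates at 10 µM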; further: this counterscreen used the strain with wild-type TIM10
tim23-1 conf: confirmation of tim23-1 mutant yeast growth inhibitors; AID 463218; hit rate 83% among 4,400; inhibition, % at 20 µM; S. cerevisiae tim23-1 growth, BacTiter-Glo luminescence, 24 h; shares compounds with tim23-1 inh;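 active means inhibition above about 39% in either of two replicate wells at 20 µM, limit read from the data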;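 further: temperature-sensitive tim23-1 mutant grown at 25 °C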
Each line names hits and unclear results; the compound was inactive in the other large screens (follow-up assays come after a bar, where shown). Sampled rows, rich in hits. Any-hit rate of the full collection: about 3.8%.

Cc1ccc(S(=O)(=O)N(C)CC(=O)N2CCCCCCC2)cc1	none
Clc1ccc(N=c2ssnc2Cl)nc1	TIM10 inh 85, tim10-1 inh 57, tim23-1 inh 62 | tim10-1 confirm 77 | TIM10 conf 47 | tim23-1 conf 90
CC(C)NC(=O)c1ccc(-c2ccccc2C(F)(F)F)o1	none
CC1=NN(c2nc3ccccc3[nH]2)C(=O)/C1=C/N(C)C	tim10-1 inh 59.3, tim23-1 inh 59.0 | tim10-1 confirm active | tim23-1 conf 59.0
Cc1nc2ccccc2n1/N=C/c1ccc([N+](=O)[O-])s1	TIM10 inh 62, tim10-1 inh 76, tim23-1 inh 55 | tim10-1 confirm inactive | TIM10 conf inactive | tim23-1 conf 63
Cc1nnnn1/C(=C\c1ccccc1)C(=O)OCC(=O)NC1CCCCC1	TIM10 inh 41, tim10-1 inh 47, tim23-1 inh 54 | tim10-1 confirm 35 | TIM10 conf 50 | tim23-1 conf 47
Cc1cc(C(=O)O)cc(S(=O)(=O)Nc2ccccc2C(=O)NC(C)c2ccccc2)c1C (stereo unspecified)	none
COC(=O)c1c(NC(=O)c2ccc([N+](=O)[O-])o2)sc2c1CCN(C(C)C)C2	TIM10 inh 94, tim10-1 inh 91, tim23-1 inh 91 | tim10-1 confirm 91 | TIM10 conf 98 | tim23-1 conf 92
N/C(Cc1ccc(Cl)cc1)=N\OC(=O)c1ccccc1	TIM10 inh 87, tim10-1 inh 53, tim23-1 inh 69 | tim10-1 confirm inactive | TIM10 conf inactive | tim23-1 conf 44
O=C(Nc1cc([N+](=O)[O-])ccc1Cl)C(Sc1ccccc1)c1ccccc1 (stereo unspecified)	none
O=C(NC12CC3CC(CC(C3)C1)C2)c1ccc([N+](=O)[O-])o1	tim10-1 inh 57, tim23-1 inh 64 | tim10-1 confirm 67 | tim23-1 conf 51
CCN(CC)C(=O)Cn1cc(S(=O)(=O)CC(=O)Nc2ccc(F)cc2F)c2ccccc21	none
C=CCN1C(=S)CC(c2ccccc2)=Nc2ccccc21	none
CC1CCCC(NS(=O)(=O)c2ccc3c(c2)OCCO3)C1C (stereo unspecified)	tim10-1 inh 57, tim23-1 inh 52 | tim10-1 confirm 48 | tim23-1 conf 59
COc1nc(N)c(C#N)c(-c2ccc(N(C)CCC#N)cc2)c1C#N	none
Cc1ccc(C(=O)Oc2cc(N)n(S(=O)(=O)c3ccc(F)cc3)n2)cc1	TIM10 inh 45, tim10-1 inh 49, tim23-1 inh 52 | tim10-1 confirm 34 | TIM10 conf 49 | tim23-1 conf 43
Nc1c(N(Cc2ccco2)C(=O)COc2ccccc2)c(=O)[nH]c(=O)n1Cc1ccccc1	none
CC(=O)Nc1ccc(-c2cn3ccsc3n2)cc1	none
O=C(CSc1ccccc1)NNC(=O)c1ccccc1O	none
COc1ccc2c(c1)CCC/C2=N/OC(=O)c1ccccc1OC	none
O=C(COc1ccccc1)Nc1ccc(S(=O)(=O)NCc2ccco2)cc1	none
O=c1c2ccccc2oc2ccc(-c3ccc4[nH]ccc4c3)cc12	TIM10 inh 41, tim10-1 inh 42, tim23-1 inh 62 | tim10-1 confirm 39 | TIM10 conf 66 | tim23-1 conf 74
O=C(N/N=C/C=C/c1ccco1)c1cnccn1	none
O=C(/C=C/c1ccccn1)c1cc(Br)ccc1O	TIM10 inh 72, tim10-1 inh 70, tim23-1 inh 78 | tim10-1 confirm 62 | TIM10 conf 68 | tim23-1 conf 75
Cc1ccc(NC(=O)C/C(N)=N/OC(=O)c2ccccc2)cc1	TIM10 inh 69, tim10-1 inh 55, tim23-1 inh 51 | tim10-1 confirm 76 | TIM10 conf 80 | tim23-1 conf 75
CCOC(=O)N1CCN(C(=O)c2ccc(NC(C)=O)cc2)CC1	none
COc1ccc(NC(=O)c2sccc2C)cn1	none
O=C(NCC1CCCO1)c1cc2c(=O)[nH]c3ccccc3c2s1 (stereo unspecified)	none
O=C(Nc1ccc2snnc2c1)Nc1cccc2ccccc12	none
CCOC(=O)/C(C#N)=C1\C(=O)N(Cc2ccccc2)c2ccccc21	tim10-1 inh 43, tim23-1 inh 53 | tim10-1 confirm inactive | tim23-1 conf 53
O=C1/C(=C\c2ccncc2)SC(=S)N1C1CCCCC1	tim10-1 inh 43, tim23-1 inh 52 | tim10-1 confirm inactive | tim23-1 conf 42
C/C(=N\Nc1ccc([N+](=O)[O-])cc1)c1ccc(O)cc1	tim10-1 inh 44, tim23-1 inh 70 | tim10-1 confirm inactive | tim23-1 conf 55
CC(=O)Nc1ccc(Oc2ccc(-c3noc(C)n3)cc2)cc1	none
COc1ccc(-c2cc(C(F)F)nc(-n3nc(C)cc3C)n2)cc1	TIM10 inh 52, tim10-1 inh 42, tim23-1 inh 58 | tim10-1 confirm 36 | TIM10 conf inactive | tim23-1 conf 45
CCN(CC)/C(Sc1ccccc1)=C(\C(Cl)=C(Cl)Cl)[N+](=O)[O-]	TIM10 inh 46, tim10-1 inh 44, tim23-1 inh 51 | tim10-1 confirm 35 | TIM10 conf inactive | tim23-1 conf 51
CC(=O)Oc1ccc(NC(=O)Cc2ccccc2)cc1	none
CC(=O)Oc1c(-c2ccc(Br)o2)oc2ccccc2c1=O	TIM10 inh 73.0, tim10-1 inh 53.2, tim23-1 inh 64.9 | tim10-1 confirm 59.7 | TIM10 conf 77.7 | tim23-1 conf 86.0
CC(C)C(C(=O)NCC1CCCO1)N(Cc1ccccc1)C(=O)CNS(=O)(=O)c1ccccc1 (stereo unspecified)	none
COc1ccccc1C/C(N)=N/OC(=O)/C=C/c1ccccc1	TIM10 inh 83, tim10-1 inh 53, tim23-1 inh 75 | tim10-1 confirm 33 | TIM10 conf 83 | tim23-1 conf 76
CCc1cc2c(=O)n(-c3ccccc3)c(=S)[nH]c2s1	none
O=C(CCCN1C(=O)/C(=C\c2ccco2)SC1=S)Nc1ccc2ccccc2c1	tim10-1 inh 44, tim23-1 inh 78 | tim10-1 confirm 39 | tim23-1 conf 70
COc1ccc(-c2oc3ccccc3c(=O)c2OC(C)=O)cc1	TIM10 inh 55.2, tim10-1 inh 42.2, tim23-1 inh 59.7 | tim10-1 confirm 33.6 | TIM10 conf 48.1 | tim23-1 conf 59.1
O=C(c1cscn1)N1CCCC(N2CCN(c3ccc(F)cc3)CC2)C1 (stereo unspecified)	none
O=C1Nc2ccccc2/C1=C/C(=O)c1cccs1	TIM10 inh 68, tim10-1 inh 51, tim23-1 inh 55 | tim10-1 confirm 60 | TIM10 conf 93 | tim23-1 conf inactive
